# Test results as given in PubChem BioAssay.
# Several values for one entry are separate records, joined by “and”; a condition that tells them apart may be missing. Equal entries are not always repeated. Records with an inconclusive call do not appear. Activity calls are given as the source filed them. Unless noted, no stated cut-off is given here; in the data, active means inhibition above about 80%; inactive means the rest.
# Columns and labels:
# [1] = LFS_MB_1R medulloblastoma cell growth inhibition, synergistic combos for chromothripsis tumors, cisplatin or BGB combos (AID 1671452); details: LFS_MB_1R medulloblastoma cells, stronger effect = higher value;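 further: cells exposed for 96 hours before readout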
# [2] = CRL2098 osteosarcoma cell growth inhibition, synergistic combos for chromothripsis tumors, BGB or cisplatin IC20 combos (AID 1671454); details: CRL2098 osteosarcoma cells, drug combinations, stronger effect = higher value;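 further: cells exposed for 96 h before readout; 0% = vehicle DMSO and 100% = killing by high DMSO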
# [3] = HD-MB03 medulloblastoma cell growth inhibition, synergistic combos for chromothripsis tumors, BGB or cisplatin IC20 combos (AID 1671455; in the data active means inhibition above about 83%;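 further: 0% = vehicle DMSO and 100% = high DMSO as cytotoxic control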); details: HD-MB03 medulloblastoma cells, stronger effect = higher value
# [4] = UWB1.289 ovarian carcinoma cell growth inhibition, synergistic combos for chromothripsis tumors, BGB or cisplatin combos (AID 1671456); details: UWB1.289 ovarian carcinoma cells, stronger effect = higher value;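 further: cells exposed to compound for four days; 0% = vehicle DMSO and 100% = killing by high DMSO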
# [5] = LFS_MB_2R medulloblastoma cell growth inhibition, synergistic combos for chromothripsis tumors, cisplatin combos (AID 1671457); details: LFS_MB_2R medulloblastoma cells, stronger effect = higher value;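 further: cells exposed to compound for four days before readout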
# [6] = MDA-MB-436 breast carcinoma cell growth inhibition, synergistic combos for chromothripsis tumors, BGB or cisplatin combos (AID 1671458; call rule not given here;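 further: cells exposed for 96 hours; 0% = vehicle DMSO and 100% = killing by high DMSO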); details: MDA-MB-436 breast carcinoma growth inhibition, drug combinations, stronger effect = higher value
# [7] = UWB1.289_BRCA1 ovarian cancer growth, cell-based, BGB or cisplatin combinations (AID 1671459); details: UWB1.289 BRCA1 ovarian carcinoma, drug combinations, stronger effect = higher value
# [8] = human astrocyte viability loss, single and combined drugs, cytotoxicity control for chromothriptic childhood tumor combination screen, cell-based, BGB or cisplatin IC20 combos (AID 1671460); details: Human astrocytes, drug combinations, stronger effect = higher value;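 further: cells exposed to compounds for 96 hours before viability readout; 0% = vehicle and 100% = killing control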
# [9] = growth inhibition of BT084 medulloblastoma cells, cell-based, ICGC_MB145, cisplatin and BGB IC40 combos (AID 1671461); details: drug combinations, stronger effect = higher value;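 further: cells exposed to drugs for 96 hours; 0% = vehicle DMSO and 100% = high DMSO full killing control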
# [10] = growth inhibition of RCMB18 medulloblastoma cells, cell-based, cisplatin and BGB IC40 combos (AID 1671462); details: stronger effect = higher value;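 further: cells exposed to compound for four days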
# [11] = growth inhibition of CRL1545 osteosarcoma cells, cell-based, cisplatin and BGB IC20 combos (AID 1671464); details: stronger effect = higher value;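 further: cells exposed to compound for 96 hours before readout; 0% = vehicle DMSO and 100% = high DMSO killing control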
# [12] = tested on: Aerobactin synthetase IucA (Klebsiella pneumoniae); test: IucA aerobactin synthetase inhibitors, biochemical, Tocris library, absorbance (AID 1345561; call rule not given here;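 further: 100% = enzyme without compound and 0% = no enzyme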); details: purified IucA enzyme assay, absorbance (OD) read-out; stronger effect = lower value;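 tested at 8 µM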
# [13] = modifiers of HSF1 nuclear foci, imaging, Selleck Cancer Library (AID 1347162; in the data active means plate-normalised HSF1 focus index below about 0.46); details: human cells, at 10 µM; SSMD: measured here: HSF1 foci SSMD mean; cell count: measured here: cell number; plate-normalised HSF1 focus index: stronger effect = lower value
# [14] = inhibitors of Cryptococcus chitosan production, flow cytometry, Cibacron Brilliant Red staining (AID 1347148; call rule not given here;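 further: compound exposure lasted three days at 37 degrees C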); details: Cryptococcus neoformans chitosan, stronger effect = lower value; at 99.1 µM unless noted
# [15] = protection against mutant huntingtin cytotoxicity, PC12 cells, LDH release (AID 1610); details: PC12 mutant huntingtin toxicity, final LDH at 4 uM, stronger effect = lower value
# [16] = measured here: combination with BGB IC40, at 0.05 µM
# [17] = measured here: combination with cisplatin, at 0.5 µM
# [18] = measured here: combination with cisplatin, at 5 µM
# [19] = measured here: combination with BGB at IC20, at 0.5 µM
# [20] = measured here: combination with cisplatin at IC20, at 0.5 µM
# [21] = measured here: combo with BGB at IC20, at 0.5 µM
# [22] = measured here: combo with cisplatin at IC20, at 0.5 µM
# [23] = measured here: inhibition with BGB combination, at 0.05 µM
# [24] = measured here: inhibition with cisplatin combination, at 0.05 µM
# [25] = measured here: BGB combination, at 0.5 µM
# [26] = measured here: BGB combination, at 5 µM
# [27] = measured here: cisplatin combination, at 0.5 µM
# [28] = measured here: cisplatin combination, at 5 µM
# [29] = BGB combination, concentration series, at 5 µM
# [30] = cisplatin combination, concentration series, at 5 µM
# [31] = measured here: combo with BGB IC20, at 0.5 µM
# [32] = measured here: combo with cisplatin IC20, at 0.5 µM
# [33] = cisplatin combination, at 0.5 µM
# [34] = measured here: BGB IC40 combination 0.05 uM, at 0.05 µM
# [35] = measured here: BGB IC40 combination, at 0.05 µM
# [36] = measured here: with BGB IC20 combination, at 0.5 µM
# [37] = measured here: with cisplatin IC20 combination, at 0.5 µM
smiles,measurement,setting,value
Cn1c(=O)c2[nH]cnc2n(C)c1=O,inhibition,[1]; at 0.5 µM,-21.9% (inactive) and -0.42% (inactive) and -31.4% (inactive)
same,inhibition,[1]; [16],-26.4% and 1.86% and -7.92%
same,inhibition,[1]; [17],-14.9% and -0.619% and -31.4%
same,inhibition,[1]; [18],8.09% and -20.9% and -28.9%
same,inhibition,[2]; at 0.5 µM,-26.5% (inactive) and -30.1% (inactive) and -56.1% (inactive)
same,inhibition,[2]; [19],-30.2% and -27.7% and -48.2%
same,inhibition,[2]; [20],-14.9% and -28.7% and -88%
same,inhibition,[3]; at 0.5 µM,-13.1% (inactive) and -5.07% (inactive) and -0.46% (inactive)
same,inhibition,[3]; [21],-12% and -8.62% and 8.13%
same,inhibition,[3]; [22],-20.1% and -3.43% and -7.86%
same,inhibition,[4]; at 0.5 µM,4.45% (inactive) and -2.98% (inactive) and 2.06% (inactive)
same,inhibition,[4]; [23],-14.7% and -27.6% and -12%
same,inhibition,[4]; [24],-7.61% and -9.15% and -16.4%
same,inhibition,[5]; at 0.5 µM,-18.7% (inactive) and -17.5% (inactive) and -20.5% (inactive)
same,inhibition,[5]; [17],-25.2% and -14.1% and -19.4%
same,inhibition,[5]; [18],-67.2% and -2.43% and -20.9%
same,inhibition,[6]; at 0.5 µM,-17.5% (inactive) and -19.5% (inactive) and -13.6% (inactive)
same,inhibition,[6]; [25],-12% and -14.3% and -17.1%
same,inhibition,[6]; [26],-13.2% and -18.8% and -9.87%
same,inhibition,[6]; [27],-40.2% and -33.9% and -18.2%
same,inhibition,[6]; [28],-36.3% and -17.6% and -0.817%
same,inhibition,[7]; [29],-19.8% and 16.6% and -0.184%
same,inhibition,[7]; at 0.5 µM,-1.02% (inactive) and -1.86% (inactive) and -8.23% (inactive)
same,inhibition,[7]; [30],10.1% and 4.75% and 18.9%
same,inhibition,[8]; at 0.5 µM,0.61% (inactive) and -3.23% (inactive) and 6.04% (inactive)
same,inhibition,[8]; [31],-5.91% and -4.46% and 10.7%
same,inhibition,[8]; [32],-10.6% and -12% and 4.82%
same,inhibition,[9]; at 0.5 µM,-52.1% (inactive) and -29.3% (inactive) and -9.65% (inactive)
same,inhibition,[9]; [33],-24.1% and -32.5% and -4.44%
same,inhibition,"[9]; cisplatin combination, at 5 µM",-14.9% and -47.9% and -47.4%
same,inhibition,[9]; [34],-3.16% and -19.9% and 10.3%
same,inhibition,"[9]; single agent, at 5 µM",-10.6% and -25.6% and -15.2%
same,inhibition,[10]; at 0.5 µM,-12.3% (inactive) and -7.91% (inactive) and -23.8% (inactive)
same,inhibition,"[10]; cisplatin combo, at 5 µM",-18.4% and 16.4% and 3.76%
same,inhibition,[10]; [35],-15.1% and -0.46% and -14.9%
same,inhibition,[10]; [17],5.37% and -0.222% and -34.5%
same,inhibition,"[10]; single agent, at 5 µM",-20% and -29.1% and -26.4%
same,inhibition,[11]; at 0.5 µM,2.86% (inactive) and -13.9% (inactive) and -23% (inactive)
same,inhibition,[11]; [36],6.54% and -1.14% and 25.3%
same,inhibition,[11]; [37],-1.22% and -20.4% and -47.1%
same,inhibition,"[11]; single agent, at 0.05 µM",6.84% and 45.8% and 6.98%
same,inhibition,"[11]; single agent, at 5 µM",18.7% and 15.6% and -12.3%
CC[C@H](C)C(=O)O[C@H]1C[C@H](O)C=C2C=C[C@H](C)[C@H](CC[C@@H](O)C[C@@H](O)CC(=O)O)[C@H]21,remaining activity,[12],123% (inactive)
CCCCCCCCCCC[C@@H](C[C@@H]1OC(=O)[C@H]1CCCCCC)OC(=O)[C@H](CC(C)C)NC=O,remaining activity,[12],84.7% (inactive)
COc1ccc([C@@H]2Sc3ccccc3N(CCN(C)C)C(=O)[C@@H]2OC(C)=O)cc1,remaining activity,[12],113% (inactive)
O=C1[C@H](CC[C@H](O)c2ccc(F)cc2)[C@@H](c2ccc(O)cc2)N1c1ccc(F)cc1,SSMD,[13],0.185
same,cell count,[13],6580
same,plate-normalised HSF1 focus index,[13],1.01 (inactive)
O=C1N=C(O)CN1/N=C/c1ccc(-c2ccc([N+](=O)[O-])cc2)o1,remaining activity,[12],110% (inactive)
same,fold fluorescence,[14],4.66 [at 159.1 µM] (inactive)
NC(N)=NC(=O)c1nc(Cl)c(N)nc1N,remaining activity,[12],101% (inactive)
same,fold fluorescence,[14],7.16 [at 217.7 µM] (inactive)
COc1cc2nc(N3CCN(C(=O)c4ccco4)CC3)nc(N)c2cc1OC,remaining activity,[12],96.4% (inactive)
same,fold fluorescence,[14],6.39 [at 130.4 µM] (inactive)
O=C(c1ccccc1)c1ccc2n1CCC2C(=O)O (stereo unspecified),normalised LDH release,[15],0.828
Nc1c2c(nc3ccccc13)CCCC2,normalised LDH release,[15],0.878
same,remaining activity,[12],109% (inactive)
Fc1ccc([C@@H]2CCNC[C@H]2COc2ccc3c(c2)OCO3)cc1,remaining activity,[12],109% (inactive)
CNCCCC12CCC(c3ccccc31)c1ccccc12,remaining activity,[12],112% (inactive)
OCCN(CCO)c1nc(N2CCCCC2)c2nc(N(CCO)CCO)nc(N3CCCCC3)c2n1,remaining activity,[12],98% (inactive)
same,fold fluorescence,[14],2.89 (active)
C[C@@H]1C[C@H]2[C@@H]3CCC4=CC(=O)C=C[C@]4(C)[C@@]3(F)[C@@H](O)C[C@]2(C)[C@@]1(O)C(=O)CO,SSMD,[13],1.52
same,cell count,[13],6940
same,plate-normalised HSF1 focus index,[13],1.08 (inactive)
CC[C@]1(O)C[C@@H]2CN(CCc3c([nH]c4ccccc34)[C@@](C(=O)OC)(c3cc4c(cc3OC)N(C)[C@H]3[C@@](O)(C(=O)OC)[C@H](OC(C)=O)[C@]5(CC)C=CCN6CC[C@]43[C@@H]65)C2)C1,fold fluorescence,[14],15.3 [at 55 µM] (inactive)
COc1ccccc1N1CCN(CCCNc2cc(=O)n(C)c(=O)n2C)CC1,remaining activity,[12],103% (inactive)
COc1ccc2c(c1)c(CC(=O)O)c(C)n2C(=O)c1ccc(Cl)cc1,remaining activity,[12],120% (inactive)
same,fold fluorescence,[14],4.17 [at 139.7 µM] (inactive)
Nc1nc2ccc(OC(F)(F)F)cc2s1,remaining activity,[12],83.1% (inactive)
CCOC(=O)N1CCC(=C2c3ccc(Cl)cc3CCc3cccnc32)CC1,remaining activity,[12],99.4% (inactive)
CCn1cc(C(=O)O)c(=O)c2cc(F)c(N3CCNCC3)cc21,inhibition,[1]; at 0.5 µM,16.4% (inactive)
same,inhibition,[1]; [16],-0.695%
same,inhibition,[1]; [17],26.1%
same,inhibition,[1]; [18],22.9%
same,inhibition,[2]; at 0.5 µM,-43.9% (inactive)
same,inhibition,[2]; [19],-32.8%
same,inhibition,[2]; [20],-33.5%
same,inhibition,[3]; at 0.5 µM,-1.96% (inactive)
same,inhibition,[3]; [21],-6.97%
same,inhibition,[3]; [22],4.39%
same,inhibition,[4]; at 0.5 µM,3.04% (inactive)
same,inhibition,[4]; [23],-22.6%
same,inhibition,[4]; [24],-1.67%
same,inhibition,[5]; at 0.5 µM,-18.9% (inactive)
same,inhibition,[5]; [17],-13.2%
same,inhibition,[5]; [18],-11.8%
same,inhibition,[6]; at 0.5 µM,-18.4% (inactive)
same,inhibition,[6]; [25],-12.8%
same,inhibition,[6]; [26],-3.58%
same,inhibition,[6]; [27],-41.9%
same,inhibition,[6]; [28],-18.8%
same,inhibition,[7]; [29],-3.45%
same,inhibition,[7]; at 0.5 µM,2.01% (inactive)
same,inhibition,[7]; [30],12.5%
same,inhibition,[8]; at 0.5 µM,5.02% (inactive)
same,inhibition,[8]; [31],10.6%
same,inhibition,[8]; [32],-14.6%
same,inhibition,[9]; at 0.5 µM,-27.2% (inactive)
same,inhibition,[9]; [33],-24.4%
same,inhibition,"[9]; cisplatin combination, at 5 µM",-61.7%
same,inhibition,[9]; [34],-27.3%
same,inhibition,"[9]; single agent, at 5 µM",-32.3%
same,inhibition,[10]; at 0.5 µM,-5.94% (inactive)
same,inhibition,"[10]; cisplatin combo, at 5 µM",-71.7%
same,inhibition,[10]; [35],-15.2%
same,inhibition,[10]; [17],20.7%
same,inhibition,"[10]; single agent, at 5 µM",-42.9%
same,inhibition,[11]; at 0.5 µM,-19.2% (inactive)
same,inhibition,[11]; [36],-33.4%
same,inhibition,[11]; [37],-12.1%
same,inhibition,"[11]; single agent, at 0.05 µM",20.3%
same,inhibition,"[11]; single agent, at 5 µM",24%
CNC(=O)Oc1ccc2c(c1)[C@]1(C)CCN(C)[C@@H]1N2C,normalised LDH release,[15],0.859
CC(=O)O[C@]1(C(C)=O)CC[C@H]2[C@@H]3C=C(C)C4=CC(=O)CC[C@]4(C)[C@H]3CC[C@@]21C,SSMD,[13],0.639
same,cell count,[13],7050
same,plate-normalised HSF1 focus index,[13],1.04 (inactive)
